Anthrax LF inh2 – anthrax lethal factor protease inhibition. P15917. multiplex microsphere protease cleavage assay, LF. inhibition, % at 10 µM. hit rate 0.12% among 360,000. AID 588501; also: plate controls were buffer without enzyme for full effect and enzyme alone for no effect
BoNT F protease – BoNT F light chain protease inhibition; Multiplex microsphere protease cleavage assay, flow cytometry; inhibition, % at 10 µM; hit rate 0.22% among 360,000; AID 588497; in the data active = inhibition above about 35%, passing the limit was not always enough; inconclusive = no clear call, values can overlap the other calls; also: plate controls were buffer without enzyme for full effect and enzyme alone for no effect
Bead autofluor – compound fluorescence in toxin protease inhibitor counterscreen | compound autofluorescence counterscreen, microsphere flow cytometry; active compounds read high | fluorescence intensity (concentration not given with the values) | hit rate 3.1% among 360,000; in the data active = fluorescence intensity above about 16000; inconclusive = no clear call, values can overlap the other calls
BoNT-A LC inh2 – BoNT A light chain protease inhibition | multiplex microsphere protease substrate cleavage, flow cytometry | inhibition, % at 10 µM | hit rate 0.17% among 360,000 | AID 588499; also: plate controls were buffer without enzyme for full effect and enzyme alone for no effect
Active calls of the source: *; ? = inconclusive; . = no result shown. Shown are actives, neighbours in structure and some others; about 3.5% of the full set was active somewhere. Rule as the data show it, unless noted: active = inhibition above about 30%; inconclusive = no clear call, values can overlap the other calls; inactive = below that.

SMILES	Anthrax LF inh2	BoNT F protease	Bead autofluor	BoNT-A LC inh2
Brc1cccc(-c2nnc3sc(CN4CCC5(CC4)OCCO5)cn23)c1	-6	-3	24422*	-4
COc1ccccc1C(=O)N1CCCN(C(=O)c2ccccc2OC)CC1	1	-3	3921	0
Oc1ccc(CCNc2ncnc3ccc(Cl)cc23)cc1	-2	0	5929	0
O=C1C=C(c2ccc3cc[nH]c3c2)C[C@@H](c2ccc3c(c2)OCO3)C1	-3	-1	3507	0
CCOC(=O)c1ccc(COC(=O)c2ccc3c(c2)-c2ccccc2C3=O)cc1	-6	-12	5898	2
CS(=O)(=O)c1cnc2c(-c3ccc(F)cc3)cnn2c1N	0	-3	20368*	?
O=C(NCCCN1CCCC1=O)NC1CCCCC1	2	-6	4023	0
CCN1CCN(Cc2cc(Br)cc(OC)c2O)CC1	2	0	22198*	0
O=C(CC1C(=O)NCCN1C(=S)Nc1ccccc1)Nc1ccc2c(c1)OCCO2 (stereo not drawn)	-2	-5	24623*	-3
O=C(NCCO)/C(=C/c1ccc(Br)cc1)NC(=O)c1cccs1	-1	0	23982*	-2
Cc1ccccc1Cn1cc(NC(=O)c2noc3c2CC(C(C)(C)C)CC3)cn1 (stereo not drawn)	-3	-1	16905*	?
COc1ccc(N(C)S(=O)(=O)c2ccc3c(c2)CCC(=O)N3)cc1	-3	-2	20669*	0
O=C(O)c1ccc2c(c1)C(c1ccccc1)OC2=O (stereo not drawn)	-13	16	16408*	12
O=C(/C=C/c1ccc2c(c1)S(=O)(=O)N(Cc1ccccc1)[C@H]2CC(=O)N1CCOCC1)N1CCOCC1	4	6	2930	0
O=C(Cc1ccccc1)Nc1ccc(C(=O)O)cc1	3	-3	23610*	?
COc1ccc(S(=O)(=O)N2CCCCC2)cc1NC(=O)c1c(F)cccc1Cl	6	2	5568	-2
O=C(COC(=O)CCN1C(=O)/C(=C\C=C\c2ccccc2)SC1=S)Nc1cc(F)ccc1F	20	11	4972	42*
Cc1ccc2c(c1N)C(=O)c1ccccc1C2=O	-1	8	4990	9
NC(=O)C1CCN(C(c2ccccc2)c2nnnn2C2CCCC2)CC1 (stereo not drawn)	3	13	3152	1
COC(=O)[C@H](Cc1ccccc1)NC(=O)NCCC1=CCCCC1	0	-2	24338*	?
CCOCC(O)CS(=O)(=O)c1ccccn1 (stereo not drawn)	0	2	23197*	?
c1ccc2sc(SCSc3nc4ccccc4s3)nc2c1	3	-3	3347	0
Cc1cc(C(=O)NC2=NCCS2)cs1	0	-10	22079*	?
O=C(/C=C/c1ccco1)N(Cc1ccccc1F)C1CCS(=O)(=O)C1 (stereo not drawn)	-4	-8	5741	-2
CC(C)c1ccc(NC2CCCN(C(=O)CCN3CCCCO3)C2)cc1 (stereo not drawn)	0	-2	6133	0
SMILES	Anthrax LF inh2	BoNT F protease	Bead autofluor	BoNT-A LC inh2
Cc1ccc(C(=O)N2CCN(c3ccc([N+](=O)[O-])cc3-n3cccc3)CC2)cc1	0	7	5822	1
CCN(Cc1ccccc1)C(=O)Cn1cnc2c1c(=O)n(C)c(=O)n2C	2	-4	20794*	?
CCC(C)NCCOCCOc1ccccc1-c1ccccc1 (stereo not drawn)	-5	-5	23087*	0
CC(=O)c1ccc(OC(=O)COc2ccccc2Cl)cc1	-115	?	32253*	-126
CC1CCCCN1C(=O)c1cc(-c2ccc3c(c2)OCO3)on1 (stereo not drawn)	-6	4	3070	0
Cc1cccc2cc(C(c3nnnn3C(C)(C)C)N(Cc3ccco3)CC3CCCO3)c(=O)[nH]c12 (stereo not drawn)	-2	4	21568*	3
CC(=O)Nc1cc2c(cc1Br)-c1ccccc1C2	3	0	3421	0
CCn1c(SCC(=O)NC2CCCCC2)nnc1-c1cccs1	-17	3	20887*	4
CC(=O)Nc1ccc(S(=O)(=O)NCCC(=O)OCc2csc(CC(=O)Nc3ccccc3C)n2)cc1	?	?	7360	?
COc1ccc(CNCC(=O)Nc2cccc(S(N)(=O)=O)c2)cc1	-4	-1	3884	0
O=C(CN1C(=O)NC2(CCCC2)C1=O)Nc1cccc(Cl)c1	-2	-6	5502	1
CCOC(=O)c1cnc(-n2cc(C)cn2)nc1NCc1ccc2c(c1)OCO2	0	-2	21542*	?
Cc1cc(NC(=O)C(C)Sc2nc(-c3ccccc3)cc(=O)[nH]2)no1 (stereo not drawn)	-14	-8	3704	-2
CCC1CCC(N2CCN(c3cccc(OC)c3)CC2)CC1 (stereo not drawn)	-2	?	3903	0
CON/C=C(\C=Nc1ccc(C(F)(F)F)cc1)c1ncc(C(F)(F)F)cc1Cl	-1	-3	5846	0
CS(=O)(=O)N(CC(=O)Nc1ccccc1Sc1ccccc1)C1CCCCC1	-3	-2	22169*	?
COc1ccc(N(C)S(=O)(=O)c2cccc3cccnc23)c(OC)c1	-1	1	16783*	-1
FC(F)Sc1ccc(Nc2ncnc3nc[nH]c23)cc1	-4	-4	23588*	?
CCc1[nH]c(=O)c(C#N)c2c1CSC(C)(C)C2	0	2	23170*	?
Cc1nc2nc(SCc3ccccc3)[nH]n2c(=O)c1C	-5	-7	3954	-1
CN(C)/C=C(/C(=O)c1ccc(Cl)cc1)S(=O)(=O)c1ccc(Cl)cc1	-1	-5	16355*	-1
CCC1(CC)Cc2ccccc2-c2nc(NCCO)[nH]c(=O)c21	-1	7	20997*	3
O=C(NCCCN1CCOCC1)c1cccc(NS(=O)(=O)c2ccc(Br)cc2)c1	10	16	3984	1
CCCCC(=O)N1CCCC(C(=O)OCC)C1 (stereo not drawn)	-1	0	22655*	-1
c1ccc(-c2ccc(-c3ccncn3)cc2)cc1	6	-19	4205	-3
SMILES	Anthrax LF inh2	BoNT F protease	Bead autofluor	BoNT-A LC inh2
COc1cccc(NC(=O)c2cccc(C(=O)Nc3cccc(OC)c3)n2)c1	2	3	6169	0
COc1ccc(N2CCN(Cc3nc(-c4ccc(Cl)cc4Cl)no3)CC2)cc1	-6	-7	20566*	-2
COC(=O)C(NC(=O)c1ccccc1)c1ccccc1 (stereo not drawn)	1	-5	25637*	-4
O=C(NCc1ccco1)c1cc(C(=O)C2CC2)c[nH]1	1	-3	21145*	?
COC(=O)c1ccc2c(=O)n(NC(=O)C(c3ccccc3)c3ccccc3)c(=S)[nH]c2c1	2	-2	16293*	?
COc1ccc(N2CCN(C(=O)c3ccc4c(c3)CC(c3ccccc3)OC4=O)CC2)cc1 (stereo not drawn)	-3	-2	6022	0
Cc1ccc(S(=O)(=O)Nc2cccc(S(=O)(=O)N3CCCC3)c2)cc1C	-2	-11	5887	-1
COC(=O)Nc1ccc(OCc2ccccc2)cc1	-4	-8	4259	1
CC(C)CNC(=S)NC1CCCC1	-2	-4	20457*	?
CN(C)c1ncc(C(=O)O)cn1	-1	-3	16816*	-1
COc1cc(NC(=O)CCl)ccc(=O)c1	-4	-6	2904	0
CC(=O)N1CCN(C(c2ccccc2)c2ccccc2)CC1	3	.	.	-2

High-throughput results from PubChem.
